D2 antag: HTS Assay for Allosteric Antagonists of the Human D2 Dopamine Receptor: Primary Screen for Antagonists; D(2) dopamine receptor (Homo sapiens), P14416; HEK293 TREx D2 cells, calcium flux, dopamine EC80; inhibition, % at 10 µM; 2% of 340,000 active; in the data active = inhibition above about 30%; inactive = below that, where a call was filed; note: 0% is about no effect
Target sequence (P14416 whole entry, looked up): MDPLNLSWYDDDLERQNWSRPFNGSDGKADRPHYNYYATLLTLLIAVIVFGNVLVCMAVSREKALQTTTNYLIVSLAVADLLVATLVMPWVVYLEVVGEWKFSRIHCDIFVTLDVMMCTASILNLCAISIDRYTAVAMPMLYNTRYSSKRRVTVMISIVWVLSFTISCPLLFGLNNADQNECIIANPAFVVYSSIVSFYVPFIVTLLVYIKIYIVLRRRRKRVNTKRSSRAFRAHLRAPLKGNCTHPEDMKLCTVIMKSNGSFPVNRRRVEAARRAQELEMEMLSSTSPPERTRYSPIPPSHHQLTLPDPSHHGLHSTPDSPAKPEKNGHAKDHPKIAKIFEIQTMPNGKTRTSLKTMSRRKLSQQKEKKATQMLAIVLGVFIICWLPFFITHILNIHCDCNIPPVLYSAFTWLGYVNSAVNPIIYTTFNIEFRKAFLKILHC
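In this primary screen, negative modulation is detected by tracking calcium flux after an EC80 dopamine challenge in inducible HEK293 T-REx D2 cells preexposed to test compound for 180 s.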
D2 ag-1: Beta-Arrestin HTS for Positive Allosteric Modulators of the Human D2 Dopamine Receptor: Agonists; D(2) dopamine receptor (Homo sapiens), P14416; DiscoveRx PathHunter D2 beta-arrestin, luminescence, 90 min; 100% = 57 uM dopamine signal; 0.084% of 360,000 active; activation, % (concentration not given with the values); in the data active = activation above about 40%; inconclusive = between about 15% and that limit
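DiscoveRx PathHunter D2 beta-arrestin cells (2,100/well) attached overnight, then compound-stimulated 90 min at 37 C in HBSS/10 mM HEPES/0.1% Tween-20 buffer; beta-galactosidase complementation read by luminescence after 1 h at ambient temperature. Dopamine 57 uM final (EC100) as control.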
D2 ag-2: HTS Assay for Allosteric Agonists of the Human D2 Dopamine Receptor: Primary Screen for Agonists | D(2) dopamine receptor (Homo sapiens), P14416 | HEK293 T-REx D2 cells, calcium flux agonist mode | activation, % at 2 µM | 0.53% of 340,000 active | AID 485358, 2010;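 active = activation over 3 SD above normal in the single-dose calcium agonist read, cut at about 30% in these data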; note: 0% is about no effect
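Agonism is scored from calcium flux in a force-coupled, inducible HEK293 cell line expressing D2, read kinetically for 180 s after compound addition against dopamine controls.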
D2 PAM-1: Beta-Arrestin HTS for Positive Allosteric Modulators of the Human D2 Dopamine Receptor: Potentiators; potentiation, % (no concentration beside the values); D(2) dopamine receptor (Homo sapiens), P14416; 0.23% of 360,000 active; DiscoveRx D2 beta-arrestin cells, luminescence, 90 min; 100% = 57 uM dopamine signal; in the data active = potentiation above about 50%; inconclusive = mostly about 30% to 49%
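PathHunter D2 cells, attached overnight at 37 deg C, received compound in DMSO plus dopamine at EC20 (50 nM final) for 90 min at 37 deg C. Beta-arrestin recruitment was read as luminescence after 1 h with detection reagent at ambient temperature.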
LDHA block: qHTS assay for inhibitors of human lactate dehydrogenase; L-lactate dehydrogenase A chain (Homo sapiens), P00338; purified LDHA, NADH/diaphorase-resazurin fluorescence; stronger effect = lower value; activity change, % (values are at about 110 or 230 µM); 0.15% of 480,000 active; in the data active = activity change below about -30%; inconclusive = mostly about -25% to -30%;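 note: plate controls were DMSO wells for no effect and wells without enzyme for full effect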
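Remaining NADH was detected by diaphorase (0.133 mg/mL) converting 37 µM resazurin to fluorescent resorufin, read at 0 and 20 minutes. The preceding 5-minute room-temperature reaction used 2 nM LDHA, 0.2 mM sodium pyruvate and 0.06 mM NADH at pH 7.4.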
D2 PAM-2: HTS Assay for Positive Allosteric Modulators of the Human D2 Dopamine Receptor: Primary Screen for Potentiators; D(2) dopamine receptor (Homo sapiens), P14416; HEK293 T-REx D2, calcium flux, EC20 dopamine potentiation; potentiation, % at 10 µM; 0.34% of 340,000 active; AID 485347, 2010;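 active = potentiation over 3 SD above the plate norm, cut at about 30% in these data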; note: 0% is about no effect
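Using a no-wash calcium dye in inducible, force-coupled HEK293 Trex cells expressing D2, we tracked fluorescence each second for 180 s after compound, then for 180 s after EC20 dopamine to detect augmented signalling.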
* marks the source's active call; other numbers are inactive results. An excerpt weighted towards active compounds, which were near 2.1% of everything screened.

CCCn1c(=O)[nH]c(=O)c2c1nc(CCc1ccccc1)c(=O)n2CCOC was read as LDHA block 9.
For COc1cc(-c2nnc(SC/C=C/c3ccccc3)n2N)cc(OC)c1OC the results were D2 antag 9, D2 ag-1 -4, D2 ag-2 1, D2 PAM-1 -1, LDHA block 0 and D2 PAM-2 -2.
O=C(c1ccc2nc[nH]c2c1)N1CCc2ccccc2C1 was read as D2 antag 35*, D2 ag-1 -3, D2 ag-2 -1, D2 PAM-1 -8, LDHA block -8 and D2 PAM-2 -3.
Screening O=C(Cc1cccs1)NCc1ccccc1 returned D2 antag 3, D2 ag-1 1, D2 ag-2 0, D2 PAM-1 -6, LDHA block 0 and D2 PAM-2 10.
CC1CCCc2c1nc1sc3c(c1c2-c1ccc(Cl)cc1)CCC3 (stereo not drawn) was read as LDHA block 5.
`CNC(=O)c1c(NC(=O)c2ccc(S(=O)(=O)N(C)c3ccccc3)cc2)sc2c1CCN(C(C)C)C2` gave D2 antag 19, D2 ag-1 -2, D2 ag-2 84*, D2 PAM-1 15, LDHA block -1 and D2 PAM-2 -3.
`CC(=O)N1c2ccc(S(=O)(=O)N(C)CC(=O)NC3CCCCC3C)cc2CC1C` (stereo not drawn) gave D2 antag 5, D2 ag-1 6, D2 ag-2 0, D2 PAM-1 -5, LDHA block 1 and D2 PAM-2 42*.
Screening COc1cc(-c2nc(C(=O)NC3CCCCC3)cc3c2[nH]c2ccccc23)cc(OC)c1OC returned D2 antag -25, D2 ag-1 10, D2 ag-2 0, D2 PAM-1 -13, LDHA block -7 and D2 PAM-2 24.
Screening CN(C)S(=O)(=O)c1cccc(NC(=O)COC(=O)c2ccc([N+](=O)[O-])o2)c1 returned D2 antag -2, D2 ag-1 11, D2 ag-2 -1, D2 PAM-1 78*, LDHA block 12 and D2 PAM-2 0.
For COc1ccc(CCNC(=O)CSc2nc3[nH]c(=O)cc(O)c3s2)cc1 the results were D2 antag 44*, D2 ag-1 -1, D2 ag-2 0, D2 PAM-1 -7, LDHA block 2 and D2 PAM-2 -10.
`O=c1[nH]nc(-c2ccco2)c2c1Nc1nnnn1C2c1ccc(Br)cc1` (stereo not drawn) gave LDHA block 13.
Screening COc1cc(CN2CCN(C(c3ccccc3)c3ccccc3)CC2)cc(OC)c1OC returned D2 antag 17, D2 ag-1 3, D2 ag-2 -2, D2 PAM-1 -7, LDHA block -6 and D2 PAM-2 -19.
For CCOC(=O)CNC(c1ccccc1)c1cc(Br)ccc1NC(=O)CCN1CCOCC1 (stereo not drawn) the results were D2 antag 38*, D2 ag-1 -7, D2 ag-2 0, D2 PAM-1 -21, LDHA block -15 and D2 PAM-2 -27.
For Cc1ccc(C)c(N2CCN(CC3CCCCC3)CC2)c1 the results were D2 antag 62*, D2 ag-1 3, D2 ag-2 -1, D2 PAM-1 -20, LDHA block -2 and D2 PAM-2 -21.
Screening O=C1C(Cl)=C(NCCN2CCOCC2)C(=O)c2ccccc21 returned D2 antag 36*, D2 ag-1 5, D2 ag-2 1, D2 PAM-1 11, LDHA block -14 and D2 PAM-2 -7.
O=C(COC(=O)/C=C/c1ccc(Cl)cc1)Nc1ccc2[nH]c(=O)[nH]c2c1 was read as D2 antag -2, D2 ag-1 5, D2 ag-2 0, D2 PAM-1 -22, LDHA block -6 and D2 PAM-2 -9.
`O=C(CSc1nc2ccccc2o1)Nc1nc(-c2ccc(Br)cc2)cs1` gave LDHA block 9.
For Cc1cccc(/C(N)=N/OC(=O)c2cccs2)c1 the results were D2 ag-1 inconclusive, D2 PAM-1 112* and LDHA block 2.
Screening Cc1cccc(N2C(S)=C(C#N)C(=O)NC2c2ccco2)c1 (stereo not drawn) returned D2 antag 22, D2 ag-1 0, D2 ag-2 0, D2 PAM-1 -3, LDHA block 0 and D2 PAM-2 6.
CS(=O)(=O)N(CC(=O)NCc1ccccc1)C1CCCCC1 was read as D2 antag 37*, D2 ag-1 -4, D2 ag-2 0, D2 PAM-1 -3, LDHA block -2 and D2 PAM-2 -8.
Screening COc1ccc(CN2CCN(c3ccccc3OC)CC2)c(OC)c1 returned D2 antag 91*, D2 ag-1 -1, D2 ag-2 0, D2 PAM-1 -64, LDHA block -6 and D2 PAM-2 -21.
`COc1cc(OC)cc(C(=O)NCC2CCCN(Cc3ccc(SC)cc3)C2)c1` (stereo not drawn) gave D2 antag 51*, D2 ag-1 -10, D2 ag-2 -1, D2 PAM-1 -29, LDHA block -13 and D2 PAM-2 -21.
`O=C(CN1CCCCCC1)Nc1cccc(Br)c1` gave D2 antag 10, D2 ag-1 -3, D2 ag-2 1, D2 PAM-1 -9, LDHA block -4 and D2 PAM-2 -25.
For COc1ccc(Cl)cc1NC(=O)Nc1cccc([N+](=O)[O-])c1C the results were D2 antag 66*, D2 ag-1 -5, D2 ag-2 1, D2 PAM-1 -57, LDHA block -4 and D2 PAM-2 -26.
Screening COC(=O)C1C2CC3c4[nH]c5cc(OC)ccc5c4CCN3CC2CC(OC(=O)CC(C)=O)C1OC (stereo not drawn) returned D2 ag-1 6, D2 PAM-1 13 and LDHA block 30.
Screening CCc1ccc(N/C(=N/c2nc(C)cc(C)n2)NC(C)=O)cc1 returned D2 antag 6, D2 ag-1 -3, D2 ag-2 -3, D2 PAM-1 -4, LDHA block 1 and D2 PAM-2 20.
`COc1ccc(/C=N/NC(=O)c2ccc(CN3c4cccc5cccc(c45)S3(=O)=O)cc2)cc1` gave D2 antag 3, D2 ag-1 0, D2 ag-2 1, D2 PAM-1 5, LDHA block 0 and D2 PAM-2 38*.

Source: PubChem BioAssay
